High-throughput results (PubChem)
Mtb BioA inh = BioA (M. tuberculosis) enzyme inhibition | purified M. tuberculosis BioA enzyme, plate reader | AID 602481 | inhibition, % at 9.99 µM | 0.096% of 360,000 active; in the data active = inhibition above about 40%
Yp Topo-I inh = inhibitors of Yersinia pestis topoisomerase I; Y. pestis Topo-I cleavage product accumulation, plate reader; activity, % at 10 µM; 0.064% of 360,000 active; AID 504884; in the data active = activity above about 50%, passing the limit was not always enough
PfHsp40 yeast = restores yeast growth despite PfHsp40 toxicity; S. cerevisiae expressing PfHsp40, growth rescue, ATP luminescence; growth rescue, % at 12.5 µM; 0.68% of 340,000 active; AID 504582; in the data active = growth rescue above about 28%, passing the limit was not always enough;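 also: yeast W303a lacking pdr1 and pdr3 grown in galactose medium; growth measured after three days at 30 °C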
BH1578 lux ind = inducers of Vibrio cholerae quorum light production without autoinducers; V. cholerae BH1578 lux reporter, luminescence, 6 h; activation, % at 18.7 µM; 0.16% of 350,000 active; AID 588436; in the data active = activation mostly above about 9.7%, no sharp cut-off
DUSP3 inh = inhibitors of human VHR1 phosphatase (DUSP3) | inhibition, % at 13.3 µM | P51452 | recombinant VHR phosphatase, pNPP absorbance | 0.52% of 290,000 active; in the data active = inhibition above about 50%
TcdB inh = blocks C. difficile toxin B glycohydrolase activity | P18177 | TcdB glycohydrolase enzymatic assay, plate reader | inhibition, % at 9.99 µM | 0.24% of 350,000 active | AID 652162; in the data active = inhibition above about 10%
Starred values were filed as active, the others as inactive; i = inactive; x = no result shown; + = active, no number. Most compounds without a hit are left out; they make up all but 1.2% or so of the library.

SMILES	Mtb BioA inh	Yp Topo-I inh	PfHsp40 yeast	BH1578 lux ind	DUSP3 inh	TcdB inh
COc1ccc(NS(=O)(=O)c2ccc(S(=O)(=O)N3CCOCC3)cc2)cc1	2	-14	0	0	7	1
Cc1ccc(N2CC(C(=O)NC3CC3)CC2=O)cc1 (stereo not drawn)	-1	-2	1	0	53*	0
O=C(NNC1=C(C(=O)C(F)(F)F)CCC1)c1ccc(Cl)cc1	x	-3	3	-7	29	x
Cc1ccc2c(c1)/C(=C/c1ccc(F)cc1)C(=O)N2	0	14	16	i	-20	2
Cc1nn(Cc2c(F)cccc2Cl)c(C)c1NC(=O)C1CC1	x	0	-1	i	51*	x
CCOC(=O)c1[nH]c(C)c(CN(CCc2ccccc2)C(=O)CCC(=O)O)c1C	-1	-1	2	-6	10	x
Oc1ccc(Br)cc1-c1cc(-c2ccccc2)n[nH]1	-2	-24	21	i	-5	x
Cc1ccc2c(c1)C(c1ccccc1)=NCC(=O)N2C	x	7	-2	0	x	2
CN(C)CC(C)(C)CNC(=O)C1CCN(CCCc2ccccc2)CC1	9	1	-1	0	55*	0
O=c1cc(CSc2ccc(Cl)cc2)nc(-c2ccccn2)[nH]1	-2	9	325*	1	16	0
COc1ccc(N2C(=O)C3C4C=CC(C5CC45)C3C2=O)c([N+](=O)[O-])c1 (stereo not drawn)	0	-5	1	17*	15	x
O=C1N=C2SCCN2/C1=C\c1ccc(Cl)cc1	5	3	3	i	56*	x
CC(=O)Nc1ccc(C)cc1	-1	-6	-1	0	x	0
CC(C)CC(NC(=O)C1CCC(C)CC1)C(=O)NCCN1CCOCC1 (stereo not drawn)	0	-3	1	-1	2	1
CCC(NS(=O)(=O)c1cn(C)nc1C)c1ccccc1 (stereo not drawn)	1	6	0	0	23	-1
c1ccc(Cn2nnc3c(N4CCN(Cc5ccc6c(c5)OCO6)CC4)ncnc32)cc1	-1	39	-1	0	51*	x
CC(=O)Oc1ccc2ccccc2c1C(NC(=O)Cc1ccccc1)c1ccc(Cl)cc1 (stereo not drawn)	0	11	40*	-1	0	x
CCCCCCCCNC(=O)/C(C#N)=C/c1ccccc1[N+](=O)[O-]	0	12	355*	0	12	0
Fc1cccc(/C=N/Nc2nncc3ccccc23)c1	0	-3	-2	0	2	0
Cc1cc(C)nc(NS(=O)(=O)c2ccc(NC(=O)c3cc(-c4ccccc4)nc4ccccc34)cc2)n1	0	10	1	i	12	1
O=C(Cn1ncc2c([nH]c3ccccc32)c1=O)N1CCN(c2ccc(F)cc2)CC1	-2	6	-1	0	51*	1
Cc1cccc(NC(=O)[C@@H]2CCCN2C(=O)OC(C)(C)C)c1	-2	6	0	i	58*	1
COc1cc(SC#N)ccc1N=Cc1c(C)[nH]n(-c2ccc(C)cc2C)c1=O	0	1	38*	i	-17	x
Clc1ccc(N2CCN(c3ncnc4c3oc3ccccc34)CC2)cc1	-1	5	0	5	50*	x
CN1c2ccc(-c3cccc(F)c3)cc2[C@@H]2[C@@H](CCN2C(=O)C2CC2)[C@H]1CO	31	x	x	x	x	-9
SMILES	Mtb BioA inh	Yp Topo-I inh	PfHsp40 yeast	BH1578 lux ind	DUSP3 inh	TcdB inh
O=C(NCc1ccco1)C1CC(c2cccc([N+](=O)[O-])c2)=NO1 (stereo not drawn)	-3	-1	-2	-1	10	0
CCN(C(=O)C1CCCCC1)c1nnc(-c2cccnc2)s1	15	3	-1	0	4	x
Cn1c(=O)oc2cc(S(=O)(=O)NCc3ccccc3)ccc21	-1	3	0	-1	51*	x
N#C/C(=C\c1ccccc1[N+](=O)[O-])C(=O)NCc1ccccc1	x	-6	-1	-1	17	1
Fc1ccc(Nc2nc(N/N=C/c3ccco3)nc(N3CCCCC3)n2)cc1	x	13	102*	0	3	1
COc1ccc(C(=O)Cn2cnc3ccccc3c2=O)cc1	-1	2	3	0	55*	1
